Assay results from PubChem BioAssay.
Calls of active or inactive are those of the source.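 How the source made its calls, unless noted: active means normalized viability below 100% at a tested concentration; inactive means the rest.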

Tests used:
[1] = ovarian cancer cell viability with rucaparib, profiling panel, oncology-focused library, rucaparib conditional (AID 1508598); conditions: patient-derived ovarian cancer cells, CellTiter-Glo viability, 144 h, stronger effect = lower value
[2] = kinase inhibitors against Plasmodium liver-stage infection, cell-based, known kinase inhibitor set, luminescence, hepatoma host viability (AID 624392; call rule not given here;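 further: infected cells incubated roughly two days before readout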); conditions: Plasmodium liver stage in hepatoma cells, luciferase luminescence, concentration not given here; liver cell % of control: measured here: host liver cell viability; parasite % of control: stronger effect = lower value
[3] = modulators of glucocorticoid suppression of NF-kB, cell-based, luciferase, IL-1B stimulus, dexamethasone (AID 624486; call rule not given here;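 on percent of negative control (+Dex): 100% = mean signal of vehicle control wells on the plate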); conditions: NF-kB luciferase reporter, IL-1B + dexamethasone, luminescence; percent of negative control (+Dex): actives lie on both sides, concentration not given here; z-score: measured here: IL-1B alone, no Dex
[4] = kinase inhibitors altering Pseudomonas killing of worms, whole organism (AID 651566; call rule not given here;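 further: tested at 14 µM; sign flipped so higher z means a lower ratio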); conditions: C. elegans killed by P. aeruginosa, survival ratio
[5] = activators of macrophage pro-inflammatory response, cell-based, murine, luminescence (AID 652131; call rule not given here); conditions: murine macrophage pro-inflammatory reporter, stronger effect = higher value
[6] = survival rescue of mitochondrial mutant cells in low glucose, primary screen, MELAS cybrids, Rieske KO mouse fibroblasts, CellTiter-Glo (AID 1508586;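 active means mean z-score across replicates of 1.96 or higher in either the MELAS or the Rieske mutant cell line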;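 further: z relative to plate mean and SD of compound and empty wells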)
[7] = viability rescue of complex I mutant cybrids, primary screen, cell-based, galactose medium, ATP luminescence (AID 1645843;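 active means z-score of at least 1.8 in each of two replicates, scored against plate mean and spread of sample wells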;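 further: positive z means more ATP and so rescue of galactose-driven cybrid death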); conditions: complex I mutant cybrid cells, 72 h, stronger effect = higher value
[8] = at 5 µM, OCI-P5x cells, with rucaparib 20 µM, 100% = cells with rucaparib alone
[9] = at 5 µM, OCI-P5x cells, without rucaparib
[10] = at 0.000305 µM, OCI-C5x cells, with rucaparib 10 µM, 100% = cells with rucaparib alone
[11] = at 0.000305 µM, OCI-C5x cells, without rucaparib
[12] = at 0.000305 µM, OCI-P5x cells, with rucaparib 20 µM, 100% = cells with rucaparib alone
[13] = at 0.000305 µM, OCI-P5x cells, without rucaparib
[14] = at 0.00122 µM, OCI-C5x cells, with rucaparib 10 µM, 100% = cells with rucaparib alone
[15] = at 0.00122 µM, OCI-C5x cells, without rucaparib
[16] = at 0.00122 µM, OCI-P5x cells, with rucaparib 20 µM, 100% = cells with rucaparib alone
[17] = at 0.00122 µM, OCI-P5x cells, without rucaparib
[18] = at 0.00488 µM, OCI-C5x cells, with rucaparib 10 µM, 100% = cells with rucaparib alone
[19] = at 0.00488 µM, OCI-C5x cells, without rucaparib
[20] = at 0.00488 µM, OCI-P5x cells, with rucaparib 20 µM, 100% = cells with rucaparib alone
[21] = at 0.00488 µM, OCI-P5x cells, without rucaparib
[22] = at 0.0195 µM, OCI-C5x cells, with rucaparib 10 µM, 100% = cells with rucaparib alone
[23] = at 0.0195 µM, OCI-C5x cells, without rucaparib
[24] = at 0.0195 µM, OCI-P5x cells, with rucaparib 20 µM, 100% = cells with rucaparib alone
[25] = at 0.0195 µM, OCI-P5x cells, without rucaparib
[26] = at 0.0781 µM, OCI-C5x cells, with rucaparib 10 µM, 100% = cells with rucaparib alone
[27] = at 0.0781 µM, OCI-C5x cells, without rucaparib
[28] = at 0.0781 µM, OCI-P5x cells, with rucaparib 20 µM, 100% = cells with rucaparib alone
[29] = at 0.0781 µM, OCI-P5x cells, without rucaparib
[30] = at 0.313 µM, OCI-C5x cells, with rucaparib 10 µM, 100% = cells with rucaparib alone
[31] = at 0.313 µM, OCI-C5x cells, without rucaparib
[32] = at 0.313 µM, OCI-P5x cells, with rucaparib 20 µM, 100% = cells with rucaparib alone
[33] = at 0.313 µM, OCI-P5x cells, without rucaparib
[34] = at 1.25 µM, OCI-C5x cells, with rucaparib 10 µM, 100% = cells with rucaparib alone
[35] = at 1.25 µM, OCI-C5x cells, without rucaparib
[36] = at 1.25 µM, OCI-P5x cells, with rucaparib 20 µM, 100% = cells with rucaparib alone
[37] = at 1.25 µM, OCI-P5x cells, without rucaparib
[38] = at 5 µM, OCI-C5x cells, with rucaparib 10 µM, 100% = cells with rucaparib alone
[39] = at 5 µM, OCI-C5x cells, without rucaparib
[40] = MELAS cybrid survival, CellTiter-Glo 48 h, stronger effect = higher value
[41] = Rieske KO mouse fibroblast survival, CellTiter-Glo 72 h

CO[C@H]1C[C@H]2CC[C@@H](C)[C@@](O)(O2)C(=O)C(=O)N2CCCC[C@H]2C(=O)O[C@H]([C@H](C)C[C@@H]2CC[C@H](OP(C)(C)=O)[C@H](OC)C2)CC(=O)[C@H](C)/C=C(\C)[C@@H](O)[C@@H](OC)C(=O)[C@H](C)C[C@H](C)/C=C/C=C/C=C/1C
active: viability [1, 8] 74.3% | viability [1, 9] 59.8%

O=c1[nH]c(=O)n([C@@H]2C[C@H](O)[C@@H](CO)O2)cc1F
active: viability [1, 12] 67.7% | viability [1, 13] 24.9% | viability [1, 16] 65.1% | viability [1, 17] 15.4% | viability [1, 21] 98.1% | viability [1, 22] 98.9% | viability [1, 25] 100% | viability [1, 33] 98.4% | viability [1, 36] 89.4% | viability [1, 37] 85.9% | viability [1, 8] 72.1% | viability [1, 9] 49.4%
inactive: viability [1, 10] 115% | viability [1, 11] 119% | viability [1, 14] 111% | viability [1, 15] 117% | viability [1, 18] 106% | viability [1, 19] 121% | viability [1, 20] 105% | viability [1, 23] 111% | viability [1, 24] 104% | viability [1, 26] 109% | viability [1, 27] 120% | viability [1, 28] 104% | viability [1, 29] 109% | viability [1, 30] 109% | viability [1, 31] 114% | viability [1, 32] 104% | viability [1, 34] 117% | viability [1, 35] 128% | viability [1, 38] 185% | viability [1, 39] 183%

CS(=O)(=O)CCNCc1ccoc1-c1ccc2ncnc(Nc3ccc(OCc4ccccc4)cc3)c2c1
-0.404: z-score [6, 41]
-0.675: z-score [3]
inactive: parasite % of control [2] 112% | percent of negative control (+Dex) [3] 80% | z-score [4] 0.33 | z-score [5] 3.01 | z-score [6, 40] 0.221
97.4%: liver cell % of control [2]

CN1CC(=O)N2CCN(C(=O)NCc3ccccc3)C[C@@H]2C1=O
-0.297: z-score [6, 41]
inactive: z-score [6, 40] -0.0344 | z-score [7] -0.795

C[C@@]12CC[C@H]3c4ccc(O)cc4C[C@@H](CCCCCCCCCS(=O)CCCC(F)(F)C(F)(F)F)[C@H]3[C@@H]1CC[C@@H]2O (some centres undefined)
inactive: viability [1, 10] 127% | viability [1, 12] 110% | viability [1, 13] 107% | viability [1, 14] 116% | viability [1, 16] 109% | viability [1, 17] 112% | viability [1, 18] 118% | viability [1, 19] 110% | viability [1, 20] 116% | viability [1, 21] 117% | viability [1, 22] 118% | viability [1, 23] 108% | viability [1, 24] 116% | viability [1, 25] 122% | viability [1, 26] 114% | viability [1, 27] 112% | viability [1, 28] 119% | viability [1, 29] 118% | viability [1, 30] 119% | viability [1, 31] 125% | viability [1, 32] 122% | viability [1, 33] 120% | viability [1, 34] 123% | viability [1, 35] 112% | viability [1, 36] 119% | viability [1, 37] 121% | viability [1, 38] 124% | viability [1, 39] 128% | viability [1, 8] 119% | viability [1, 9] 122%
active: viability [1, 11] 99.5% | viability [1, 15] 98.6%

O=C(Nc1ccc(Oc2ccc3nc(NC(=O)c4ccco4)[nH]c3c2)cc1)Nc1cc(C(F)(F)F)ccc1F
inactive: parasite % of control [2] 37.4% | percent of negative control (+Dex) [3] 81.5% | z-score [4] -0.605 | z-score [5] -0.544
6.9: z-score [6, 41]
-2.38: z-score [3]
-1.24: z-score [6, 40]
140%: liver cell % of control [2]

CC(C)C[C@H](NP(=O)(O)O[C@@H]1O[C@@H](C)[C@H](O)[C@@H](O)[C@H]1O)C(=O)N[C@@H](Cc1c[nH]c2ccccc12)C(=O)O
active: viability [1, 13] 99.9% | viability [1, 16] 97.2% | viability [1, 21] 96.5% | viability [1, 25] 93.9% | viability [1, 28] 99.3% | viability [1, 29] 96.3% | viability [1, 32] 98.1% | viability [1, 33] 98.7% | viability [1, 36] 94.3% | viability [1, 37] 91.1% | viability [1, 8] 88.8% | viability [1, 9] 92%
inactive: viability [1, 10] 124% | viability [1, 11] 113% | viability [1, 12] 105% | viability [1, 14] 127% | viability [1, 15] 113% | viability [1, 17] 103% | viability [1, 18] 127% | viability [1, 19] 116% | viability [1, 20] 104% | viability [1, 22] 122% | viability [1, 23] 106% | viability [1, 24] 101% | viability [1, 26] 121% | viability [1, 27] 107% | viability [1, 30] 124% | viability [1, 31] 103% | viability [1, 34] 132% | viability [1, 35] 117% | viability [1, 38] 123% | viability [1, 39] 104%

Nc1nc(F)nc2c1ncn2[C@H]1O[C@H](CO)[C@@H](O)[C@@H]1O
inactive: viability [1, 10] 101% | viability [1, 11] 120% | viability [1, 12] 104% | viability [1, 13] 108% | viability [1, 14] 106% | viability [1, 15] 117% | viability [1, 16] 103% | viability [1, 17] 107% | viability [1, 18] 112% | viability [1, 19] 120% | viability [1, 20] 102% | viability [1, 21] 112% | viability [1, 22] 109% | viability [1, 23] 116% | viability [1, 25] 113% | viability [1, 26] 106% | viability [1, 27] 111% | viability [1, 28] 110% | viability [1, 29] 113% | viability [1, 31] 112% | viability [1, 33] 112% | viability [1, 36] 110% | viability [1, 37] 107% | viability [1, 8] 106%
active: viability [1, 24] 97.4% | viability [1, 30] 89.3% | viability [1, 32] 99% | viability [1, 34] 80.7% | viability [1, 35] 82.4% | viability [1, 38] 79.6% | viability [1, 39] 11.9% | viability [1, 9] 38.5%
